Data from the supplement of paper PMC6555819.

Assays:
Assay in all cases: PBM binding z-score (relative to random genomic background probes); higher = stronger binding; sequences stand for … in GC…GCGATTGACAGCGTAGAATGAAGG
[1] = test system: RARg:RXRa (NR concentration 270 nM, RXRa partner concentration 90 nM)
Procedure, shortened: (§1)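 Custom Agilent 4×180K protein-binding microarrays carried double-stranded probes, each with a 34-nt variable region. These regions held direct-repeat seeds, single-nucleotide variants, half-site ablations and random human genomic background sequences. Ligand-free nuclear receptor dimers were incubated on the arrays for 1 h, antibodies against each partner (one per run) detected binding, and scanned fluorescence was regression-normalized. Binding z-scores take the random background probes as reference.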

[2] = test system: RARg homodimer (NR concentration 270 nM)
Procedure, shortened: as §1

[3] = test system: RXRa DBDmut IVT, anti-RXR (DBD mutation: RXRa K156A/R161A, NR concentration 90 nM)
Procedure, shortened: as §1

[4] = test system: RXRa homodimer (NR concentration 180 nM)
Procedure, shortened: as §1

[5] = test system: THRa:RXRa (NR concentration 90 nM, RXRa partner concentration 90 nM)
Procedure, shortened: as §1

[6] = test system: THRa homodimer (NR concentration 90 nM)
Procedure, shortened: as §1

[7] = test system: VDR homodimer (NR concentration 270 nM)
Procedure, shortened: as §1

Sequence | PBM binding z-score [1] | PBM binding z-score [2] | PBM binding z-score [3] | PBM binding z-score [4] | PBM binding z-score [5] | PBM binding z-score [6] | PBM binding z-score [7]
CGAACAAGGTCACCAGGACAGTGAAGAGGTTGGA | 6.81 | 6.95 | 3.8 | 7.03 | 4.15 | 3.1 | 2.83
ATATGTAGGTTATCTGGGGTCATTCAGACTAGGC | 4.51 | 3.58 | 2.58 | 5.88 | 5.46 | 3.91 | 5.88
CGAACGAGGTCATGAGTTGATAGCAAATGCCGAT | 6.18 | 6.02 | 4.6 | 6.87 | 4.26 | 3.07 | 4.41
CGCACTAGGTCATCCAGGACAGTGAATACATTGA | 3.99 | 4.51 | 2.26 | 2.76 | 3.73 | 2.4 | 1.76
TCTAGTTGGTCACGGAGGTCCCACACGACGGGTA | 1.02 | 1.61 | 0.484 | 0.931 | 0.42 | 0.108 | -0.235
CAAACTAGGTCAAGGTCTAAGTCGGTTTGTGCCA | 3.81 | 4.71 | 1.44 | 2.49 | 3.15 | 1.57 | 1.14
CAAACTAGTTCAAGAGGTCAAAGTCCGCTTCCCG | 6.53 | 5.81 | 3.18 | 7.43 | 3.77 | 1.92 | 4.98
CGAACAAGGTCATCCAGGACAGTGAATACATTGA | 6.28 | 6.49 | 4.2 | 6.46 | 4.53 | 3.3 | 4.92
CGAACTAGGTCAAGGGACAGTGAAAGGCGACGTA | 3.82 | 4.43 | 0.75 | 2.43 | 2.63 | 0.755 | 0.0374
AGTCAAAGTTTATCTAGGTAACGTAAGATATGCT | 1.12 | 1.41 | 1.93 | 0.551 | 1.6 | -0.0604 | 1.31
TATCAAAGTTCAAAGGTAACGTAAGTATCCACAC | 6.25 | 6.03 | 4.5 | 7.49 | 3.56 | 0.168 | 4.2
CGAACTAGGTCAAAGGACATTGAAAGGCGACGTA | 4.1 | 4.34 | 1.63 | 3.33 | 2.82 | 0.495 | 0.442
ATCGAAAGGTCGACGAGGTGAGTAAACACCGTTT | 4.4 | 4.12 | 0.855 | 4.54 | 3.78 | 0.706 | 0.649
CGTCCAAGGTCGAAGGTCAGTGAAGAGATGACGG | 4.83 | 4.64 | 1.82 | 6.09 | 3.04 | 0.66 | 1.14
AGAATGGGGTTACCAAAGATCAGGGAAACGCTTG | 2.9 | 1.43 | 1.25 | 4.79 | 3.07 | 0.513 | 0.217
CCGAGTTGGTCAAGGTCACACACGCTATAGGTAC | 4.58 | 4.8 | 3.18 | 4.46 | 4.24 | 4.39 | 4.74
CCTTACGGGTTACTCCAGGTTATAGCATCGGAGT | 0.987 | 0.779 | -0.0626 | 1.26 | 4.49 | 0.236 | 0.487
ATATGTAGGTTAGGGGTCATTCAGGTTGGTTCGC | 5.63 | 4.38 | 2.85 | 7.75 | 3.99 | 2.88 | 6.78
CCTTACGGGTCACGTGGTTATAGCACGACGAGCG | 5.5 | 5.1 | 1.32 | 6.08 | 3.04 | 0.0729 | 0.82
AGTCAAAGTTCATCTAGGTAACATAAGATATGCT | 5.69 | 6.1 | 4.79 | 4.84 | 3.19 | 0.324 | 5.55
CGAACTAGGTCATCCAGGACCGTGAATACATTGA | 3.95 | 4.72 | 2.15 | 2.82 | 3.12 | 0.969 | 0.996
CGAACTAGGTCTAAGGACAGTGAAAGGCGACGTA | -0.0449 | 0.382 | 0.0916 | 0.0481 | 2.65 | 1.96 | -0.112

Sequence | PBM binding z-score [1] | PBM binding z-score [2] | PBM binding z-score [3] | PBM binding z-score [4] | PBM binding z-score [5] | PBM binding z-score [6] | PBM binding z-score [7]
TAGCCTAGGTTATGGGCCAGTATACCACGCGAAC | 0.379 | 0.719 | -0.976 | 0.432 | 0.373 | -0.271 | -0.399
AATACAGGGTCATCGTAGGTCAGAGTACGCACAG | 6.41 | 5.81 | 3.75 | 6.77 |  | 2.38 | 4.46
TCTAGTTGGTCTAAGGTCACACACTCGAAATGCG | 4.63 | 4.37 | 2.21 | 4.71 | 4.63 | 5.66 | 2.99
TTGCCTAGGTCATTGGGCCAGTATAGTACGCATC | 3.73 | 4.22 | 1.9 | 2.8 | 2.89 | 1.05 | 1.14
GCATATAGGTAATACAAGGTCAAAGTCCGATTGT | 3.39 | 2.81 | 1.43 | 3.97 |  | 3.05 | 2.68
ATATGTAGGTTAGGGTCAGTCAGAAAGTAGGGAA | 3.08 | 3.14 | 1.04 | 3.37 | 3.32 | 2.69 | 1.79
CGTCAAAGTTCAACTAAGGTTACGTAAAGCACGC | 6.64 | 7.26 | 4.73 | 6.03 |  | 2.2 | 4.89
TAGCCTAGTTCATTCAGGGGCCAGTATAGAAAGC | 3.6 | 1.34 | 2.96 | 0.328 | 1.68 | -0.0964 | 2.71
ATATGTAGGTTAACTGGGGTCATTCAGACTAGGC | 4.95 | 3.7 | 2.76 | 5.82 |  | 3.07 | 5.41
CGAACGAGGTCATCCAGGACAGTGAATACATTGA | 6.67 | 6.52 | 4.86 | 7.28 |  | 3.83 | 6.44
CGTCCAAGGTCATAGGAGGTCAATGAAGACAGAT | 6.94 | 7.28 | 3.99 | 7.15 |  | 3.89 | 4.97
GGAACGAGGGCATTCGAGTTCATAGCATGGCGAT | 2.51 | 2.58 | 3.99 | 2.5 |  | -0.00454 | 8.72
CGTCCAAGGTCACGGTCAGTGAAAGAGACTCGAA | 7.19 | 8.03 | 4.12 | 7.6 | 4.29 | 3.63 | 2.8
AGTCAAAGTTCAGGACGACGTAACGTAAAGCACG | 3.78 | 4.45 | 2.93 | 2.66 | 2.02 | 0.216 | 2.05
TCTTGTAGATCGATAGAGGTTAAGAAAGTGCGCT | 0.525 | 0.389 | 0.591 | 1.1 | 1.48 | -0.46 | 0.0902
CAAACCAGGTCACAGAGGTCAAAGTCCGTGCGTA | 7.52 | 7.53 | 4.06 | 8.5 |  | 3.92 | 8.47
CGTACAAGGTCAAAGGTCAGTGAAGAGATGACGG | 8.95 | 8.28 | 4.22 | 10.5 | 4.71 | 2.58 | 4.13
GCTGCTAGGTCAACTGATGGTCACCTAAAGCTCG | 5.53 | 5.1 | 1.29 | 3.52 | 3.38 | 1.69 | 0.0494
AATACAGGGTCATCTTAGGCCAGAGTACGCACAG | 5.61 | 5.2 | 3.85 | 6.42 |  | 2.11 | 3.76
CCTGCGAGGTCATGGTCAGCTAATCTACAGTATG | 6.42 | 6.15 | 4.26 | 7.05 | 4.34 | 3.39 | 3.95
CGTCCAAGGTCATATGAGGTCAGTGAAGACAGAT | 6.88 | 7.55 | 4.62 | 7.07 |  | 4.58 | 6.28
TAGCCTAGGTCATTCAGGGGCCAGCATAGAAAGC | 6.31 | 4.44 | 1.98 | 2.92 | 3.55 | 0.61 | 1.44

Sequence | PBM binding z-score [1] | PBM binding z-score [2] | PBM binding z-score [3] | PBM binding z-score [4] | PBM binding z-score [5] | PBM binding z-score [6] | PBM binding z-score [7]
AATACGGGGTCACTAGGCCAGAGTAGGTACGAAT | 7.06 | 6.82 | 4.12 |  | 4.25 | 2.25 | 4.82
TCGTGTAGGTTACGGGGGCATTCAGGGATGAAGA | 4.09 | 3.31 | 2.75 | 3.35 | 4.09 | 2.66 | 3.98
CAAACTAGGTCACAAAAGGTCAAAGTCGAATGAC | 7.42 | 8.02 | 2.52 | 7.78 | 4.76 | 2.22 | 3.98
ATCGAAAGGTCGACCAGGTGAGTATACACCGTTT | 4.38 | 4.1 | 1.3 | 4.37 | 3.34 | 0.391 | 1.22
CCTACTGGTCCAAGGTCATTGATCAGTCAAAGCA | 3.84 | 3.4 | 2 | 3.96 | 3.59 | 3.48 | 3.1
CTACCAAGGTCAACAAGGTCGTTGATTACTATTC | 6.87 | 6.92 | 4.65 | 6.84 |  | 3.68 | 7.86
ATATGTAGGTTACCTGGGGTCATTCAGACTAGGC | 4.46 | 3.44 | 1.99 | 5.78 |  | 3.39 | 5.34
CTCGAAAGGTCGTGCTCAGATGAGTATACCAAAC | 4.06 | 3.84 | 1.66 | 4.62 | 2.22 | -0.171 | 1.15
ATCGAAAGGTCGACGCGGTGAGTATACACCGTTT | 4.07 | 4.09 | 1.12 | 3.83 | 1.97 | -0.506 | 0.391
CCTACTGGGTCACGAAAGGTCATTGATTCAGTGA | 6.96 | 6.81 | 1.69 | 7.05 |  | 1.82 | 2.59
CCTAGTGGGCCAAGGTCATTGATCAGTCAAAGCA | 3.74 | 3.3 | 1.05 | 3.2 | 3.45 | 2.05 | 2.91
CAAACCAGGTCAAGAGGTCAAAGTCCGCTTCCCG | 8.29 | 7.56 | 3.21 | 8.5 |  | 3.54 | 5.13
CAAACTAGGTCACGAGAGGTCAAAGTCGAATGAC | 7.59 | 8.3 | 2.82 | 7.93 |  | 2.88 | 5.09
CCGAGTAGGTTACGAGGGGTCATTCAGTGCGAAT | 5.1 | 3.76 | 1.89 | 5.85 |  | 0.607 | 5.41
TAGCCTAAGTCATGCGGGCCAGTATAGTGTCGGC | -0.283 | -0.412 | -0.949 | -0.136 | -0.34 | -0.848 | -1.04
CCTTACGGGTCACTCCAGGTCATAGCATCGGAGT | 5.28 | 5.41 | 1.08 | 5.06 |  | 3.03 | 2.49
AGAATGAGGTTACCAAAGGTCAGGGAAACGCTTG | 6.29 | 5.66 | 1.72 | 7.02 |  | 2.11 | 1.92
ATATGTAGGTTATCGGGTCATACAGTTTGCGCAT | 3.64 | 2.84 | 1.67 | 3.87 | 3.68 | 2.82 | 3.52
TATACAGGGTCAAAGGCCAAAGTACGAATGTCGA | 6.22 | 5.3 | 3 |  | 3.76 | 0.785 | 3.3
CAAACCAGGTCAAAGGTCAAAGTCGAGCCAACCA | 8.97 | 7.49 | 3.71 |  | 5.07 | 2.57 | 3.91
